According to PubChem BioAssay (NCI):
About 83,000 compounds went through this panel and 20% of them were active in at least one assay; those are over-represented in the sample as a whole.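 Treatment: one concentration, 48 hours, 96-well format. Scoring: percent growth, with anything below 10 considered active.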 A number with no mark means an inactive call. Active and inactive are the calls of the source.

Experiments:
Test in all cases: NCI-60 one-dose screen, 48 h (100 = growth as untreated, 0 = no growth, -100 = all killed)
Conditions in all cases: 10 µM unless noted
SK-MEL-2 melanoma = tested on: SK-MEL-2 melanoma
EKVX NSCLC = tested on: EKVX NSCLC
SN12C renal = tested on: SN12C renal
UO-31 renal = tested on: UO-31 renal
TK-10 renal = tested on: TK-10 renal
ACHN renal = tested on: ACHN renal
CAKI-1 renal = tested on: CAKI-1 renal
A498 renal = tested on: A498 renal
CCRF-CEM leukemia = tested on: CCRF-CEM leukemia
MOLT-4 leukemia = tested on: MOLT-4 leukemia
SR leukemia = tested on: SR leukemia
RPMI-8226 leukemia = tested on: RPMI-8226 leukemia
OVCAR-8 ovarian = tested on: OVCAR-8 ovarian
OVCAR-5 ovarian = tested on: OVCAR-5 ovarian
OVCAR-4 ovarian = tested on: OVCAR-4 ovarian
SK-OV-3 ovarian = tested on: SK-OV-3 ovarian
IGROV1 ovarian = tested on: IGROV1 ovarian
OVCAR-3 ovarian = tested on: OVCAR-3 ovarian
HS 578T breast = tested on: HS 578T breast
NCI/ADR-RES ovarian = tested on: NCI/ADR-RES ovarian

Compound | growth (SK-MEL-2 melanoma) | growth (EKVX NSCLC) | growth (SN12C renal) | growth (UO-31 renal) | growth (TK-10 renal) | growth (ACHN renal) | growth (CAKI-1 renal) | growth (A498 renal) | growth (CCRF-CEM leukemia) | growth (MOLT-4 leukemia) | growth (SR leukemia) | growth (RPMI-8226 leukemia) | growth (OVCAR-8 ovarian) | growth (OVCAR-5 ovarian) | growth (OVCAR-4 ovarian) | growth (SK-OV-3 ovarian) | growth (IGROV1 ovarian) | growth (OVCAR-3 ovarian) | growth (HS 578T breast) | growth (NCI/ADR-RES ovarian)
NC(N)=Nc1ccc(Nc2cccc(Oc3ccc(Cl)c(C(F)(F)F)c3)c2)cn1 | 74.9% | 30.5% | -71.8% (active) | 56.4% | 81.7% | 55.7% | 42.9% | 62.8% | -9.86% (active) | 0.616% (active) | -49.9% (active) | -40.8% (active) | 27.4% | 58.1% | 39.8% | 56.3% | 22.6% | -55% (active) | 45.4% | 80.5%
CC1(C)CC[C@]2(C(=O)N3CCOCC3)CC[C@]3(C)C(=CC[C@@H]4[C@@]5(C)C/C(=C/c6ccccn6)C(=O)C(C)(C)[C@@H]5CC[C@]43C)[C@@H]2C1 | 82.9% | 56.1% | 67.7% | 42% | 70.2% | 76.9% | 28.9% | -3.14% (active) | 44.5% | 25% | 22.5% | 15.9% | 77.9% | 88.4% | 36.1% | 108% | 65.3% | 70.2% | 81.6% | 81.4%
N=c1c2cc(-c3ccccc3)oc2ncn1/N=C/c1ccc(Br)cc1 | 104% | 79.4% | 60% | 85.4% | 111% | 19.3% | 88.5% | 80.4% | 68.7% | 85% | 30.1% | 92.4% | 80.7% | 49.3% | 19.7% | 101% | 42.8% | -7.71% (active) | 79.1% | 22.3%
O=C(CN1CCN(c2cc(=O)n(-c3ccccc3)c3ccccc23)CC1)Nc1nc(-c2ccc(Cl)cc2)cs1 | 75.6% | 42.7% | 74.1% | 29.5% | 62.4% | 55.1% | 49.6% | 40.7% | 50.7% | 29% | 56.8% | 36.7% | 59.4% | 93.1% | 19.7% | 71.4% | 65.5% | 67.1% | 92.8% | 54.9%
Cn1ccnc1C(=O)/C=C/c1ccc(CNC(=O)c2ccc(Cl)cc2)cc1 | 91.7% | 26.4% | 17.3% | -11.3% (active) | 21.3% | 2.81% (active) | 35.9% | 21.1% | 7.64% (active) | 0.825% (active) | 4.17% (active) | -13.7% (active) | 24.6% | 11% | 37.9% | 43.1% | 12.2% | 17% | 28.1% | 10.4%
Cc1ccc(-c2cc3nc(C(Cl)Cl)nc(C)n3n2)cc1 | 110% | 92.3% | 113% | 80.9% | 166% | 87.4% | 96.4% | 132% | 98.4% | 103% | 113% | 94.6% | 102% | 104% | 118% | 84.2% | 72.2% | 104% | 107% | 110%
CCCCCc1ccc(S(=O)(=O)Nc2cc(-c3csc(NC(=O)CN4CCN(CCO)CC4)n3)ccc2OC)cc1 | 94.9% | 73.6% | 74.7% | 54.5% | 104% | 65.6% | 70.8% | 63.1% | 4.78% (active) | 6.18% (active) | -13.2% (active) | -16.9% (active) | 82.1% | 86.1% | 72.5% | 78% | 48.9% | 13.3% | 52.8% | 88.4%
